Source: PubChem BioAssay
proKLK7 act – proKLK7 zymogen activators, primary screen, biochemical, fluorescence intensity; activation, % at 7 µM; purified proKLK7, EDANS-DABCYL substrate fluorescence; 100% is mature enzyme control, 0% vehicle; Kallikrein-7 (Homo sapiens), P49862; hit rate 0.9% among 370,000;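 active = activation above the mean of all tested compounds plus 3 SD, computed per campaign excluding outliers beyond control limits, cut at about 13% in these data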
Rin1-Abl PPI inh – inhibitors of Rin1-Abl protein binding, primary screen, biochemical, TR-FRET. AID 588664, 2011. Tyrosine-protein kinase ABL1 (Homo sapiens) + Ras and Rab interactor 1 (Homo sapiens), …. hit rate 0.4% among 360,000. inhibition, % at 7.35 µM; in the data active = inhibition above about 5%, passing the limit was not always enough
UHRF1 MBD2 ctr – UHRF1 methylated DNA binding inhibitors, primary screen, counter-screen for MBD2 inhibitor project, biochemical, TR-FRET, human UHRF1, single concentration; inhibition, % at 4.4 µM; UHRF1 binding to methylated oligo; hit rate 0.75% among 370,000;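 note: UHRF1 SRA domain binding a hemimethylated CpG hairpin DNA probe; 0% = median of test compound wells and 100% = reference inhibitor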
Target sequence (Q96T88 whole entry, looked up, the tested form may be a part): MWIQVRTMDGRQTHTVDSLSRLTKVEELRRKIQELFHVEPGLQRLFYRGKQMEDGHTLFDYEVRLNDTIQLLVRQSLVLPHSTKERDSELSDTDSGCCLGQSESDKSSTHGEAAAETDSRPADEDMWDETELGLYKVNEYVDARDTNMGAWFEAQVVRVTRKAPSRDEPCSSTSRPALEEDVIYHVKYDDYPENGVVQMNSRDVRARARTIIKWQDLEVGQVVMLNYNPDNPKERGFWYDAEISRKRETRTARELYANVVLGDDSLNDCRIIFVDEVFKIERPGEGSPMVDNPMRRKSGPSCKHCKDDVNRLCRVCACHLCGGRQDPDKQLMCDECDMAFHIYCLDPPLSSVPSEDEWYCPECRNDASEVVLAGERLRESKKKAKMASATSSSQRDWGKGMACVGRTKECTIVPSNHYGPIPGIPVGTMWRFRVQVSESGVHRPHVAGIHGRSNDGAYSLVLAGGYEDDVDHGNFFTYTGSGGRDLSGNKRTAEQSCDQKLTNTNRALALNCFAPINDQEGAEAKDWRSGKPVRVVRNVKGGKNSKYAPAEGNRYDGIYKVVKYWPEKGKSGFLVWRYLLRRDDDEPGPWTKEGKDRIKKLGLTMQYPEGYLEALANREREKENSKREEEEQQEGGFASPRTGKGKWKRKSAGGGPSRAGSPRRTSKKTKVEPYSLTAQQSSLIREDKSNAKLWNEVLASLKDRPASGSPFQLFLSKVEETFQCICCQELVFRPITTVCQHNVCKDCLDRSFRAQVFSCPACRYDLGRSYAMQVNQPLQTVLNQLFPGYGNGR
Neddyl block – inhibitors of cullin neddylation, primary screen, biochemical, TR-FRET, uHTS, NAE and Ubc12; NEDD8-conjugating enzyme Ubc12 (Homo sapiens) + NEDD8-activating enzyme E1 regulatory …; calls only at 25 µM; hit rate 0.58% among 360,000; AID 651699, 2012; in the data active = inhibition above about 36%
MBD2 DNA inh – inhibitors of MBD2 binding to methylated DNA, primary screen, biochemical, TR-FRET, DNA-binding domain, human; Methyl-CpG-binding domain protein 2 (Homo sapiens), Q9UBB5; MBD2 binding to methylated oligonucleotide; inhibition, % at 4.4 µM; hit rate 0.31% among 370,000; AID 686964, 2013; in the data active = inhibition above about 13%
LEDGF integ inh – blockers of LEDGF/p75-dependent integrase strand transfer – biochemical, TR-FRET, high throughput, primary screen. TR-FRET IN-LEDGF/p75 DNA integration, Eu/Cy5. HIV-1 integrase (with human LEDGF/p75). AID 743269, 2014. hit rate 0.64% among 370,000. inhibition, % at 3.7 µM;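 active = inhibition above the screen-wide mean plus 3 SD, cut at about 13% in these data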;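 note: signal is the Cy5 over europium emission ratio at 671 and 618 nm; 0% = plate median of compound wells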
Rin1 Abl conf – Rin1-Abl binding inhibitor retest, confirmation, biochemical, TR-FRET | purified proteins | shares compounds with Rin1-Abl PPI inh | inhibition, % at 7.35 µM | hit rate 49% among 1,300; in the data active = inhibition above about 6.5%
GFP quencher – GFP fluorescence inhibitors and quenchers, artefact control for Rin1-Abl interaction inhibitor project, biochemical; inhibitors/quenchers counterscreen; inhibition, % at 6.75 µM; shares compounds with Rin1-Abl PPI inh; hit rate 8.5% among 1,300; in the data active = inhibition above about 6.5%;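 note: ABL1-eGFP fusion protein alone without its partner RIN1-SBP; 0% = protein with vehicle and 100% = wells lacking protein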
GFP quench dose – GFP fluorescence inhibitors and quenchers, dose response, artefact control for Rin1-Abl interaction inhibitor project, biochemical; shares compounds with Rin1-Abl PPI inh; GFP fluorescence interference/quenching counterscreen; IC50, µM; 230 tested, under 10 active; AID 602182, 2012; call rule not given here;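 note: ABL1-eGFP fusion protein alone without its RIN1 binding partner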
UHRF1 ctr MBD2 – UHRF1 methylated DNA binding inhibitors, counter-screen for MBD2 inhibitor project, biochemical, TR-FRET, human UHRF1; hit rate 25% among 1,000; inhibition, % at 4.4 µM; UHRF1 binding to methylated oligonucleotide; shares compounds with MBD2 DNA inh;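 note: UHRF1 SRA domain binding a labeled hemimethylated CpG hairpin DNA; 0% = vehicle only and 100% = reference inhibitor with vehicle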
MBD2 DBD conf – inhibitors of MBD2 binding to methylated DNA, confirmation, biochemical, TR-FRET, DNA-binding domain, human; hit rate 26% among 1,000; shares compounds with MBD2 DNA inh; inhibition, % at 4.4 µM; TR-FRET MBD2-DBD binding to methylated oligonucleotide; in the data active = inhibition above about 14%
IN multimer up – HIV-1 IN multimer formation enhancers, counter-screen for LEDGF/p75 integration inhibitor project, biochemical, TR-FRET. activation, % at 7.7 µM. TR-FRET HIV-1 integrase multimerization. shares compounds with LEDGF integ inh. hit rate 17% among 2,000; in the data active = activation above about 8.9%
TRFRET interf – TR-FRET optical interference artefacts, confirmation, artefact control for LEDGF/p75-dependent integration inhibitor project, biochemical, HIV-1 IN multimerization; AID 1053135, 2014; TR-FRET optical interference counterscreen; shares compounds with LEDGF integ inh; inhibition, % at 7.7 µM; 2,000 tested, under 10 active;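 active = inhibition above the mean over all tested compounds plus 3 SD, which no compound reached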;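 note: 0% = integrase with antibodies and DMSO and 100% = antibodies without integrase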
IN-LEDGF confirm – inhibitors of HIV-1 IN-LEDGF/p75 DNA integration, confirmation, biochemical, TR-FRET; shares compounds with LEDGF integ inh; TR-FRET LEDGF/p75-dependent HIV-1 integration; inhibition, % at 3.7 µM; hit rate 36% among 2,000; in the data active = inhibition above about 14%
Numbers without * were called inactive. Compounds with a hit are over-represented: about 3.1% of the library has one in this group of screens. Cut-off read from the data, not from the text of the source, unless noted: active = inhibition above about 21%; inactive = the rest.

`COc1cc(OC)c2c(c1O)OC(c1ccccc1)CC2=O` (stereo not drawn) gave proKLK7 act -1, Rin1-Abl PPI inh 16*, UHRF1 MBD2 ctr -1, Neddyl block inactive, MBD2 DNA inh 6, LEDGF integ inh 28*, Rin1 Abl conf 9.2*, GFP quencher 2, IN multimer up 35*, TRFRET interf -126 and IN-LEDGF confirm 32*.
`O=C(CCO)c1ccc(O)cc1` gave proKLK7 act 1, Rin1-Abl PPI inh 29*, UHRF1 MBD2 ctr 28*, Neddyl block inactive, MBD2 DNA inh 16*, LEDGF integ inh 32*, Rin1 Abl conf 33*, GFP quencher 7, GFP quench dose >67, UHRF1 ctr MBD2 55*, MBD2 DBD conf 28*, IN multimer up 54*, TRFRET interf -273 and IN-LEDGF confirm 71*.
Screening COc1ccc(/C=N\NC(=O)c2cc(O)c(O)c(O)c2)cc1CN1CCN(c2ccc(F)cc2)CC1 returned proKLK7 act 1, Rin1-Abl PPI inh 53*, UHRF1 MBD2 ctr 11, Neddyl block inactive, MBD2 DNA inh -1, LEDGF integ inh 20*, Rin1 Abl conf 50*, GFP quencher 11*, IN multimer up 37*, TRFRET interf -188 and IN-LEDGF confirm 38*.
Screening Cc1ccc(C)c(N(CC(=O)NC2CCCCC2)C(=O)CNC(=O)c2ccco2)c1 returned proKLK7 act -1, Rin1-Abl PPI inh 3, UHRF1 MBD2 ctr -2, Neddyl block inactive, MBD2 DNA inh -2 and LEDGF integ inh -3.
CC(C)CNc1ncnc2c1ncn2[C@H]1CN(Cc2ccc(F)cc2)C[C@@H](CO)O1 was read as proKLK7 act 1, Rin1-Abl PPI inh 2, UHRF1 MBD2 ctr 0, Neddyl block inactive, MBD2 DNA inh -3 and LEDGF integ inh 3.
`CCOC(=O)CCCCC(=O)c1[nH]c(=O)[nH]c1CN1CCOCC1` gave proKLK7 act 0, Rin1-Abl PPI inh 80*, UHRF1 MBD2 ctr -1, Neddyl block inactive, MBD2 DNA inh -4, LEDGF integ inh 17*, Rin1 Abl conf 88*, GFP quencher -1, GFP quench dose >68, IN multimer up 0, TRFRET interf -1 and IN-LEDGF confirm 13.
Screening COC(=O)COc1ccc(S(=O)(=O)NCc2ccc3c(c2)OCO3)cc1C returned proKLK7 act 0, Rin1-Abl PPI inh 0, UHRF1 MBD2 ctr -2, Neddyl block inactive, MBD2 DNA inh -5 and LEDGF integ inh 2.
`COC(=O)c1ccc2nc(-c3ccc(F)cc3)c(Cc3ccc(OC)cc3C)n2c1` gave proKLK7 act -4, Rin1-Abl PPI inh 6, UHRF1 MBD2 ctr 21, Neddyl block inactive, MBD2 DNA inh 9 and LEDGF integ inh 0.
Oc1ccc(/C=N/NC(=S)Nc2cccnc2)c(O)c1O was read as proKLK7 act 0, Rin1-Abl PPI inh 31*, UHRF1 MBD2 ctr 64*, Neddyl block inactive, MBD2 DNA inh 30*, LEDGF integ inh 84*, Rin1 Abl conf 19*, GFP quencher 15*, UHRF1 ctr MBD2 -6, MBD2 DBD conf -2, IN multimer up 30*, TRFRET interf -152 and IN-LEDGF confirm 84*.
CN=c1scc(-c2cccs2)n1/N=C/c1ccc(O)c(O)c1O was read as proKLK7 act -1, Rin1-Abl PPI inh 8.8*, UHRF1 MBD2 ctr 8, Neddyl block inactive, MBD2 DNA inh 4, LEDGF integ inh 28*, Rin1 Abl conf 9.7*, GFP quencher 13*, IN multimer up 5, TRFRET interf -25 and IN-LEDGF confirm 42*.
CNCc1ccccc1Sc1ccc(O)c(O)c1 was read as proKLK7 act 0, Rin1-Abl PPI inh 12*, UHRF1 MBD2 ctr 17, Neddyl block inactive, MBD2 DNA inh 12, LEDGF integ inh 14*, Rin1 Abl conf 6.4*, GFP quencher 0, IN multimer up 3, TRFRET interf -13 and IN-LEDGF confirm 10.
For CCOC(=O)CCCCC(=O)c1[nH]c(=O)[nH]c1CSc1nc(C)cc(C)n1 the results were proKLK7 act 0, Rin1-Abl PPI inh 68*, UHRF1 MBD2 ctr 4, Neddyl block inactive, MBD2 DNA inh 5, LEDGF integ inh 26*, Rin1 Abl conf 71*, GFP quencher 0, GFP quench dose >68, IN multimer up -1, TRFRET interf 4 and IN-LEDGF confirm 19*.
